Consider 36 molecules from PubChem BioAssay (NCATS).

For assay [1], the target named is Catechol O-methyltransferase (Homo sapiens) (UniProt P21964). Description: Confirmatory Screen for Target Class Profiling of Small Molecule Inhibitors of Methyltransferases (AID 1745852; calls by dose curve; also: potency is read from the fitted curve at half-maximal effect; as to activity change, negative = inhibition: % is scaled to controls: 0 for no effect and ±100 for the full control effect). To be noted: MTase-Glo luminescence, SAH detection, recombinant enzyme, stronger effect = lower value; measured here: COMT max response unless noted.
Assay [2] has as its target Guanidinoacetate N-methyltransferase (Homo sapiens) (UniProt Q14353). The description is as above. To be noted: MTase-Glo luminescence, SAH detection, recombinant enzyme; activity change, negative = inhibition: at 57.3 µM (top of the series).
For assay [3], the target named is Nicotinamide N-methyltransferase (Homo sapiens) (UniProt P40261). The assay is described as above. The settings on record: MTase-Glo luminescence, SAH detection, recombinant enzyme, stronger effect = lower value; measured here: NNMT max response unless noted.
Assay [4] has as its target Phenylethanolamine N-methyltransferase (Homo sapiens) (UniProt P11086). Described as above. The settings on record: MTase-Glo luminescence, SAH detection, recombinant enzyme, stronger effect = lower value; measured here: PNMT max response unless noted.
Assay [5] can be described thus: NCATS anti-infectives library activity on HEK293 viability as a counter-qHTS vs the C. elegans viability qHTS (AID 1745854).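 Also: HEK293 cells exposed to compounds for 24 hr before the viability read; % is scaled to controls: 0 for no effect and ±100 for the full control effect.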 The settings on record: HEK293 viability counter-screen; series mostly up to 41.8 µM. The procedure, abridged: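 HEK293 cells (1,500/well) exposed 24 hr at 37C to 1:5 titrations, up to 41.7 uM final; counter-screen to a C. elegans viability qHTS. Viability by CellTiter-Glo luminescence after 10 min at room temperature; digitonin as control.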

Assay [6] concerns the target Rap guanine nucleotide exchange factor 3 (Homo sapiens) (UniProt O95398). Description: Confirmatory qHTS for agonist of cAMP-regulated guanine nucleotide exchange factor 3 (EPAC1) (AID 1645881).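 Also: EPAC1 catalysed release of BODIPY-GDP from Rap1B seen as fluorescence loss; 100% = effect of cAMP agonist control; nearly all actives have a fitted effect of over 75% in size.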 The settings on record: EPAC1 Rap1B BODIPY-GDP exchange fluorescence; series mostly up to 154 µM.
In assay [7] the target is Rap guanine nucleotide exchange factor 4 (Homo sapiens) (UniProt Q8WZA2). Kind of assay: Confirmatory qHTS for agonist of cAMP-regulated guanine nucleotide exchange factor 4 (EPAC2) (AID 1645884).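 Also: nucleotide exchange releases bodipy-GDP from Rap1 and this lowers its fluorescence; % is scaled to controls: 0 for no effect and ±100 for the full control effect; nearly all actives have a fitted effect of over 65% in size.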 The settings on record: EPAC2 GEF activity, Rap1B-BODIPY-GDP fluorescence; series mostly up to 154 µM.
Assay [8] has the same target. Kind of assay: Confirmatory qHTS for antagonist of cAMP-regulated guanine nucleotide exchange factor 4 (EPAC2) (AID 1645885). Also: nearly all actives have a fitted effect of over 25% in size. Also: potency is read from the fitted curve at half-maximal effect. As to activity change, negative = inhibition: % is scaled to controls: 0 for no effect and ±100 for the full control effect. The settings on record: EPAC2 Rap1B-BODIPY-GDP exchange fluorescence, biochemical; series mostly up to 114 µM.
Assay [9] deals with Rap guanine nucleotide exchange factor 3 (Homo sapiens) (UniProt O95398). Kind of assay: Counterscreen qHTS for antagonist of cAMP-regulated guanine nucleotide exchange factor 3 (EPAC1) (AID 1645888). Also: % of control where 0% means no effect. To be noted: Rap1B-BODIPY-GDP nucleotide exchange, fluorescence; series mostly up to 154 µM. An excerpt: Assay Provider (PI): Xiaodong Cheng Ph.D. The University of Texas Medical Branch, […], TX MLPCN Grant: NS066510 In multi-cellular eukaryotic organisms, the effects of cAMP are transduced by two ubiquitously-expressed intracellular cAMP receptors, the classic protein kinase A/cAMP-dependent protein kinase (PKA/cAPK) and the more recently discovered exchange protein directly activated by cAMP/cAMP-regulated guanine nucleotide exchange factor (EPAC/cAMP-GEF). Both PKA and EPAC are ubiquitously expressed in all tissues, and an increase in intracellular cAMP levels will lead to the activation of both PKA and EPAC. Therefore, careful dissections of the individual role and relative contribution of EPAC and PKA within the overall cAMP signaling in various model systems are critical for further elucidating the mechanism of cAMP signaling. To date no EPAC-specific antagonists and agonist, as well as isoform-specific agonists have been reported, and developing EPAC-specific pharmacological probes to determine the physiological functions that EPAC play in the overall cAMP-mediated signaling remains a major challenge within the research field. Furthermore, identified regulators of EPAC may lead to new mechanism-based therapeutic strategies specifically targeting the EPAC / cAMP-signaling components as EPAC has been implicated to play important roles in major human pathological conditions such as diabetes, heart disease, and cancer. This qHTS will be used to screen the Molecular Libraries Small Molecule Repository (MLSMR) as a concentration-titration series using the NCGC unique quantitative screening (qHTS) platform to find activators for EPAC1. […] Activators are identified by monitoring the change in fluorescence signal as the exchanged free BODIPY-GDP has a reduced fluorescence compared to Rap1-bound BODIPY-GDP. […]
EPAC1 Counterscreen PROTOCOL TABLE SEQUENCE No. (e.g., 1, 2, 3, etc.); […] […] Fluorescence. (Read 1), Ex/Em = 480 nm / 540 nm. […] Fluorescence. (Read 2), Ex/Em = 480 nm/ 540 nm. […] Fluorescence. (Read 3), Ex/Em = 480 nm / 540 nm. […] Fluorescence. (Read 4), Ex/Em = 480 nm / 540 nm. […]

For assay [10] the target is unchanged. Kind of assay: Counterscreen qHTS for agonist of cAMP-regulated guanine nucleotide exchange factor 3 (EPAC1) (AID 1645889). Also: % of control where 0% means no effect; nearly all actives have a fitted effect of over 40% in size. The settings on record: EPAC1 Rap1B-BODIPY-GDP exchange, fluorescence; series mostly up to 154 µM. The procedure, abridged: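 Measured: fluorescence of BODIPY-GDP bound to Rap1B, which falls as exchange proceeds. Conditions include 50 uM competing GDP, 5 and 30 min reads, and a later cAMP challenge for antagonist detection.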

Values joined by “and” are separate entries in the source; they are usually repeats but may differ in a detail not shown here. Equal entries are not always repeated. Inconclusive results are not listed. More than one record can exist for a structure, and the calls need not agree. Active and inactive are the calls of the source. Unless noted, calls follow the shape of the dose curve; as a rule, active = well fitted curve in the direction sought with a large enough effect; inconclusive = small, poorly fitted or top-dose-only effect, or another doubt; inactive = no such curve, though single readings can be large; an effect the other way counts as inactive or inconclusive. Non-standard residues stand in square brackets, D forms with d. Residues, ends and D or L forms follow the SMILES beside them. *: point of attachment. Sta = CC(C)C[C@H](N)[C@@H](O)CC(=O)O; Isovaleryl = CC(C)CC(=O)*

Chain of Rap guanine nucleotide exchange factor 4 (Homo sapiens) (Q8WZA2 whole entry, looked up): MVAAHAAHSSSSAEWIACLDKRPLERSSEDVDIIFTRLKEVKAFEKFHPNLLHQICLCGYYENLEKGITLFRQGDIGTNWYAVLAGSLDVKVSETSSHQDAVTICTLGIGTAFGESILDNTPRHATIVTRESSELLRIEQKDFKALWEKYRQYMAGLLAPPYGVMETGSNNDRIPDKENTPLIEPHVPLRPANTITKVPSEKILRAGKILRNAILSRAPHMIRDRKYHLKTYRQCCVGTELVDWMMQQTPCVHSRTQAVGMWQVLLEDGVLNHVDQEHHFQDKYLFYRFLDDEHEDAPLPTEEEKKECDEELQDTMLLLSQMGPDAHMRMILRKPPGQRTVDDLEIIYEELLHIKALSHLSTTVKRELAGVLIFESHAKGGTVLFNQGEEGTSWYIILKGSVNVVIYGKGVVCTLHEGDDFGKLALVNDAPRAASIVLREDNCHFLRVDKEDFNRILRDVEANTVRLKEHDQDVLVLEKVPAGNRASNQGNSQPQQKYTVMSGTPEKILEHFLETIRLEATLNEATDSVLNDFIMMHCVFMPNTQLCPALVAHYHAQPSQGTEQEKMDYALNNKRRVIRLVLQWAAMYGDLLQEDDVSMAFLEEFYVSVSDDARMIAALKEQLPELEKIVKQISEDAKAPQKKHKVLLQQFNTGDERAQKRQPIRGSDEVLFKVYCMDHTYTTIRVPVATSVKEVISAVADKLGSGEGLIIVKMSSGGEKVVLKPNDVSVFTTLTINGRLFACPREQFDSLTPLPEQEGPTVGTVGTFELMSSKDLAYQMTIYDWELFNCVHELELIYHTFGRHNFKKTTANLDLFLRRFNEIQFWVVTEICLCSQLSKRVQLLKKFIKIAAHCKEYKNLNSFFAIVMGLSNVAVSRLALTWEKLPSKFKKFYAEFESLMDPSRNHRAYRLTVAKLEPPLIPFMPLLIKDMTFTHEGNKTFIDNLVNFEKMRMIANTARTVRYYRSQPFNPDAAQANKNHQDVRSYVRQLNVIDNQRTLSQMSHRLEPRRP
Chain of Catechol O-methyltransferase (Homo sapiens) (P21964 whole entry, looked up): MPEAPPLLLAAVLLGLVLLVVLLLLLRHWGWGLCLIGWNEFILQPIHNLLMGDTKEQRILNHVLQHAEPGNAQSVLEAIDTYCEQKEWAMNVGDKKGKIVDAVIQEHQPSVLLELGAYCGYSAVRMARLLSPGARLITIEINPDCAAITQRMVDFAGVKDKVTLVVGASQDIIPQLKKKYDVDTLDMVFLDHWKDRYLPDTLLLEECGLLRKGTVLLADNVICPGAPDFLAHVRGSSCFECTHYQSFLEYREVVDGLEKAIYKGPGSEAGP
Chain of Rap guanine nucleotide exchange factor 3 (Homo sapiens) (O95398 whole entry, looked up): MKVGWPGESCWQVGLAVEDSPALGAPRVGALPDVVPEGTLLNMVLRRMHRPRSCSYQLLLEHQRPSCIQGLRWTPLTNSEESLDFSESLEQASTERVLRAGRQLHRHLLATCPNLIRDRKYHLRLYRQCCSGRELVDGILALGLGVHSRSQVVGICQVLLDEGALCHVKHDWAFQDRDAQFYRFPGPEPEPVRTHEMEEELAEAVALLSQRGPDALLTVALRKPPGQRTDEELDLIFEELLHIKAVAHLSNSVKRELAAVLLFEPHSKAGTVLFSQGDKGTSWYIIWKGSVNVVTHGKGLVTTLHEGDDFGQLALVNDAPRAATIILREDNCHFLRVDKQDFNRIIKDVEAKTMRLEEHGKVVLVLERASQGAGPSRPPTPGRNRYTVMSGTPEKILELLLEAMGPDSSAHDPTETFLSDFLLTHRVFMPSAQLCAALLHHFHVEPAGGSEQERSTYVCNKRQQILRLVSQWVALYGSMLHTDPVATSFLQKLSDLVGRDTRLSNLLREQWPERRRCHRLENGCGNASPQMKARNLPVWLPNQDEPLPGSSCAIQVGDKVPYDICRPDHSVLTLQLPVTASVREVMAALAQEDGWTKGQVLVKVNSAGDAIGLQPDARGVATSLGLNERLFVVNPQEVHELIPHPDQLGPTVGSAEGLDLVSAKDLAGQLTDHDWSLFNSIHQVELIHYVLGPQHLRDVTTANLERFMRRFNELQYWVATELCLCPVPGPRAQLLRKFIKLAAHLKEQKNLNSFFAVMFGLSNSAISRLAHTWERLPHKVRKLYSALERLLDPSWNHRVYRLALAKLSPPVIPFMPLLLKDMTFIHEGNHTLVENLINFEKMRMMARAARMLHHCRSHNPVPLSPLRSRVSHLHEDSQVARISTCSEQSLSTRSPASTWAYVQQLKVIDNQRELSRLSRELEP
Chain of Nicotinamide N-methyltransferase (Homo sapiens) (P40261 whole entry, looked up): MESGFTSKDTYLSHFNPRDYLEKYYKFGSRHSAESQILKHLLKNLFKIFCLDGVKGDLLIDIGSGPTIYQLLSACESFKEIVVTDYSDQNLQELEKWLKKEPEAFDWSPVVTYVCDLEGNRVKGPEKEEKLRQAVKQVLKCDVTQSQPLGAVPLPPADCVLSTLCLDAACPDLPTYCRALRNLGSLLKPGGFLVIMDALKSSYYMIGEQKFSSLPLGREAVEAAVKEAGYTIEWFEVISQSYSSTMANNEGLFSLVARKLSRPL
Chain of Phenylethanolamine N-methyltransferase (Homo sapiens) (P11086 whole entry, looked up): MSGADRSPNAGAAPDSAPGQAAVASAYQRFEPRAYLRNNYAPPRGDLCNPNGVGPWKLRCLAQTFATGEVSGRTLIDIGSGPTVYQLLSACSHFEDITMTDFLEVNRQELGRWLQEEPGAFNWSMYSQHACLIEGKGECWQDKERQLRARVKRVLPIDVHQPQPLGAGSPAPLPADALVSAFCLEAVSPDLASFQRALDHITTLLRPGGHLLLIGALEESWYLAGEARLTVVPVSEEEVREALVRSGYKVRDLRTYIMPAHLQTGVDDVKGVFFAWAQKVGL

For `COc1c(O)cc2c(c1O)[C@@H]1O[C@H](CO)[C@@H](O)[C@H](O)[C@H]1OC2=O`, the figures for the activity in assay [1], in assay [3] and in [4] were -77.9%, 1.14% and -0.831%, respectively. Moreover, the activity change, negative = inhibition in assay [2] amounted to 0%. For the same molecule, the outcome in assay [5] was “inactive”.

Take `CCN(CCO)CCCC(C)Nc1ccnc2cc(Cl)ccc12` (stereo not given): the activity change, negative = cytotoxicity in assay [5] was -19.5% [at 3.71 µM] (inactive).

On to `Cc1c(OCC(F)(F)F)ccnc1CS(=O)c1nc2ccccc2[nH]1` (stereo not given), for which the activity came to 13% in assay [1], 8.13% in assay [3] and 10% in assay [4]. Also, in assay [2], the activity change, negative = inhibition stood at 6.68%.

On to `O=c1oc2cc(O)ccc2s1`, for which, in assay [5], the outcome was “inactive”.

In the case of `N=C(N)c1ccc2cc(OC(=O)c3ccc(N=C(N)N)cc3)ccc2c1`, the outcome in assay [5] was “inactive”.

For the molecule `CN(C)C(=O)COC(=O)Cc1ccc(OC(=O)c2ccc(N=C(N)N)cc2)cc1`, the outcome in assay [5] was “inactive”.

Consider `C[C@H](Cn1cnc2c(N)ncnc21)OCP(=O)(O)O`, for which the outcome in assay [5] is “inactive”.

Regarding `CCOc1cc(CC(=O)N[C@@H](CC(C)C)c2ccccc2N2CCCCC2)ccc1C(=O)O`, the outcome in assay [6], in assay [7], in assay [9] and in [10] was “inactive” throughout. Also, the Potency entry in assay [8] was “inactive”.

Take `CC(C)CC(=O)N[C@H](C(=O)N[C@H](C(=O)N[C@@H](CC(C)C)[C@@H](O)CC(=O)N[C@@H](C)C(=O)N[C@@H](CC(C)C)[C@@H](O)CC(=O)O)C(C)C)C(C)C` (Isovaleryl-VV[Sta]A[Sta]-OH): the outcome in [5] was “inactive”.

Turning to `COC(=O)C1=C(C)NC(C)=C(C(=O)OC(C)C)C1c1cccc2nonc12` (stereo not given), the outcome in [6] and in assay [7] was “inactive” in each case. In addition, the Potency in assay [8] was 44.1 µM (active).

For `CC(=O)NC[C@H]1CN(c2ccc(N3CCOCC3)c(F)c2)C(=O)O1`, the outcome in [5] was “inactive”.

On to `CC(=O)N1CCN(c2ccc(OC[C@H]3CO[C@](Cn4ccnc4)(c4ccc(Cl)cc4Cl)O3)cc2)CC1`, for which the outcome in [6] and in [7] was “inactive” each time. In addition, the Potency in [8] was 49.4 µM (active).

In the case of `O=P(O)(O)C(O)(Cn1ccnc1)P(=O)(O)O`, the activity change, negative = cytotoxicity in [5] is -5.55% [at 3.71 µM] (inactive).

Turning to `O=C1NC(=O)C(c2ccccc2[N+](=O)[O-])=C1Nc1ccc(O)c(Cl)c1`, the outcome in [5] was “inactive”.

As for `COc1ccc2cc([C@H](C)C(=O)O)ccc2c1`, the outcome in [5] was “inactive”.

Consider `CCN(CC)C(=S)SSC(=S)N(CC)CC`, for which the activity in assay [1] is -3.32%; in [3], -10.3%; in assay [4], -2.02%. The activity change, negative = inhibition in [2] came to 4.64%.

Regarding `CCOC(=O)C1=C[C@@H](OC(CC)CC)[C@H](NC(C)=O)[C@@H](N)C1`, in assay [5], the outcome was “inactive”.

`C[C@H](Cc1ccc(O)c(O)c1)[C@@H](C)Cc1ccc(O)c(O)c1`: the activity in [1] is 10.2%; in assay [3], -37.4%; in assay [4] it was -61.1%. Also, the Potency in [2] was 30.6 µM (active).

Regarding `Cc1ccc(NC(=O)c2ccc(CN3CCN(C)CC3)cc2)cc1Nc1nccc(-c2cccnc2)n1`, the outcome in assay [5] was “inactive”.

For the molecule `CCOC(=O)c1c(C)n(C)c2ccc(O)cc12`, the outcome in assay [5] was “inactive”.

Take `Oc1ccc2ccccc2c1SSc1c(O)ccc2ccccc12`: the activity in assay [1] is 22.1%; in [3] it was -8.59%; in assay [4], 2.32%. Besides, the activity change, negative = inhibition in assay [2] is -0.328%.

`Oc1ccc(OCc2ccccc2)cc1`: the outcome in assay [5] was “inactive”.

As for `CC(C)[C@H](N)C(=O)OCCOCn1cnc2c(=O)[nH]c(N)nc21`, in assay [5], the outcome is “inactive”.

Consider `O=c1ccc2ccc(O)c(O)c2o1`, for which the activity was 197% in [1], -4.08% in assay [3] and 2.42% in [4]. Besides, in assay [2], the activity change, negative = inhibition was found to be 2.41%.

Take `CCN(CC)CCOc1ccc(Nc2ncc3cc(-c4c(Cl)cccc4Cl)c(=O)n(C)c3n2)cc1`: the activity in [1] was -14.1%; in [3] it was -19.9%; in assay [4], -2.93%. Further, in assay [2], the activity change, negative = inhibition turned out to be 1.71%.

`Cc1nc(Nc2ncc(C(=O)Nc3c(C)cccc3Cl)s2)cc(N2CCN(CCO)CC2)n1`: the activity in assay [1] was -54.8%; in assay [3], -33%; in assay [4], -52.6%. In addition, in [2], the Potency was 30.4 µM (active). Also, in [5], the outcome is “inactive”.

`CC(C)c1nc(CN(C)C(=O)N[C@H](C(=O)N[C@@H](Cc2ccccc2)C[C@H](O)[C@H](Cc2ccccc2)NC(=O)OCc2cncs2)C(C)C)cs1`: the outcome in [5] is “inactive”.

As to `Cc1cc(Cl)ccc1OCCCC(=O)NO`, the outcome in [5] is “inactive”.

For the molecule `N=C(N=C(N)N)N1CCOCC1`, the outcome in assay [5] was “inactive”.

With `CC(C)c1ccc2c(c1)c(SC(C)(C)C)c(CC(C)(C)C(=O)O)n2Cc1ccc(Cl)cc1`, the outcome in assay [6], in assay [7], in assay [9] and in [10] was “inactive” throughout. Further, the Potency result is “inactive and 19 µM (active) and 27.8 µM (active)” in assay [8]; 30.6 µM (active) in assay [2]. Also, the values for the activity in assay [1], in assay [3] and in assay [4] were -0.145%, -41.8% and -5.81%, respectively.

For `Cc1ccc(Nc2nccc(N(C)c3ccc4c(C)n(C)nc4c3)n2)cc1S(N)(=O)=O`, the activity is -4.72% in assay [1], -0.226% in [3] and -2.8% in [4]. Also, the activity change, negative = inhibition in assay [2] was determined as 0%.

For the molecule `COC(=O)N[C@H](C(=O)N[C@@H](Cc1ccccc1)[C@@H](O)CN(Cc1ccc(-c2ccccn2)cc1)NC(=O)[C@@H](NC(=O)OC)C(C)(C)C)C(C)(C)C`, in assay [5], the outcome is “inactive”.

Turning to `N[C@@H](Cc1cc(I)c(Oc2cc(I)c(O)c(I)c2)c(I)c1)C(=O)O`, the activity was -6.89% in assay [1], -9.69% in assay [3] and -6.64% in assay [4]. Further, in [2], the activity change, negative = inhibition was -4.64%.

As to `COc1cc(Nc2c(C#N)cnc3cc(OCCCN4CCN(C)CC4)c(OC)cc23)c(Cl)cc1Cl`, the activity in [1] was -94.4%; in [3], -86.9%; in [4], -96.9%. For the same molecule, the Potency in assay [2] is 12.1 µM (active).

Regarding `Clc1ccc(C(Cn2ccnc2)OCc2c(Cl)cccc2Cl)c(Cl)c1` (stereo not given), the outcome in [6], in assay [7] and in [9] was “inactive” each time. Further, in assay [8], the Potency is 20.5 µM (active) and inactive. Moreover, the figures for the activity in assay [1], in [3] and in assay [4] were -8.16%, -55.2% and -12.3%, respectively. Moreover, in [2], the activity change, negative = inhibition was -4.74%.

With `COC(=O)C1=C(C)NC(C)=C(C(=O)OCCCN2CCC(c3ccccc3)(c3ccccc3)CC2)C1c1cccc([N+](=O)[O-])c1` (stereo not given), the outcome in [6] and in assay [7] was “inactive” each time.
